Screening data from PubChem BioAssay.
HP1b chromo inh: blocks HP1-beta chromodomain binding to methylated histone tails; 390,000 compounds, 0.56% hits; P83916; AlphaScreen HP1-beta / biotin-H3K9me3 peptide binding; Potency, µM (series often up to 114 µM), for the others: at the highest dose activity change, negative = inhibition, usual class: inhibitors; note: potency is the fitted concentration of half-maximal effect; nearly all actives have a fitted effect of over 70% in size
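HP1-beta protein (50 nM final) preincubated 30 min at room temperature with biotinylated H3(1-18)K9me3 peptide (50 nM) in PBS pH 7.4, 0.01% Tween-20, then compound added for 30 min. AlphaScreen streptavidin donor/nickel chelate acceptor beads (10 ug/mL final), 30 min dark, luminescence read.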
BAZ2B inh: blocks human BAZ2B. 360,000 compounds, 4.4% hits. Potency, µM (series often up to 114 µM), for inactives: top-dose activity change, negative = inhibition, usual class: inhibitors. Q9UIF8. AlphaScreen BAZ2B-H3K14Ac peptide displacement; note: potency is the fitted concentration of half-maximal effect; % is set by controls: 0 for no effect and ±100 for the full control effect; nearly all actives have a fitted effect of over 60% in size
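Inhibition is scored as reduced AlphaScreen emission. The BAZ2B/b-H3(5-23)K14Ac complex (50 nM each) in PBS pH 7.4, 0.01% Tween-20 meets compound (up to 110 uM) for 30 min at RT before bead addition.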
PI5P4K alpha inh: inhibitors of human PI5P4K alpha; max response, %; PI5P4Kalpha enzyme, ADP-Glo luminescence, 60 min; hits give low values; P48426; 330,000 compounds, 1.2% hits; active = max response of -50% or lower; inconclusive = between -30% and -50%; inactive = -30% or higher; note: value at the top dose of about 77 µM; % is set by controls: 0 for no effect and ±100 for the full control effect
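Compounds were pin-transferred onto PI5P4Kalpha and substrate in HEPES pH 7.4 buffer with EGTA, CHAPS and 5% DMSO. ATP (5 microM final) started the reaction, which ran 60 minutes at room temperature before ADP-Glo detection.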
PLK1 PBD block: inhibitors of human PLK1 polo-box domain binding; P53350; Plk1 PBD binding of FITC phosphopeptide, fluorescence polarization; Potency, µM, for the others: max response, negative = inhibition, hits mostly inhibitors; 360,000 compounds, 2.8% hits; AID 720504; note: potency is the fitted concentration of half-maximal effect; series mostly up to about 57 µM; % is set by controls: 0 for no effect and ±100 for the full control effect; nearly all actives have a fitted effect of over 65% in size
G9a inh: blocks human histone lysine methyltransferase G9a; Q96KQ7; G9a H3K9 monomethylation, AlphaScreen, 2 h; Potency, µM (highest dose often 102 µM), for inactives: at the highest dose activity, negative = inhibition, hits mostly inhibitors; 350,000 compounds, 8.8% hits; AID 504332; note: potency is the fitted concentration of half-maximal effect; % is set by controls: 0 for no effect and ±100 for the full control effect; nearly all actives have a fitted effect of over 75% in size
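G9a (20 nM) preincubated 15 min RT with compounds, then 500 nM biotinylated H3K9 peptide and 20 uM SAM added; 2 h RT reaction. Monomethyl-H3K9 product detected by AlphaScreen with anti-H3K9me1 antibody, streptavidin donor and anti-rabbit IgG acceptor beads.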
JMJD2A Tudor: inhibitors of human JMJD2A Tudor domain; O75164; AlphaScreen JMJD2A-Tudor / H3K4me3 peptide binding; 390,000 compounds, 4.4% hits; Potency, µM (titrated, usually from 114 µM), for the others: at the highest dose activity change, negative = inhibition, usual class: inhibitors; note: potency is the fitted concentration of half-maximal effect; % is set by controls: 0 for no effect and ±100 for the full control effect; nearly all actives have a fitted effect of over 50% in size
Target sequence (O75164 whole entry, looked up, the tested form may be a part): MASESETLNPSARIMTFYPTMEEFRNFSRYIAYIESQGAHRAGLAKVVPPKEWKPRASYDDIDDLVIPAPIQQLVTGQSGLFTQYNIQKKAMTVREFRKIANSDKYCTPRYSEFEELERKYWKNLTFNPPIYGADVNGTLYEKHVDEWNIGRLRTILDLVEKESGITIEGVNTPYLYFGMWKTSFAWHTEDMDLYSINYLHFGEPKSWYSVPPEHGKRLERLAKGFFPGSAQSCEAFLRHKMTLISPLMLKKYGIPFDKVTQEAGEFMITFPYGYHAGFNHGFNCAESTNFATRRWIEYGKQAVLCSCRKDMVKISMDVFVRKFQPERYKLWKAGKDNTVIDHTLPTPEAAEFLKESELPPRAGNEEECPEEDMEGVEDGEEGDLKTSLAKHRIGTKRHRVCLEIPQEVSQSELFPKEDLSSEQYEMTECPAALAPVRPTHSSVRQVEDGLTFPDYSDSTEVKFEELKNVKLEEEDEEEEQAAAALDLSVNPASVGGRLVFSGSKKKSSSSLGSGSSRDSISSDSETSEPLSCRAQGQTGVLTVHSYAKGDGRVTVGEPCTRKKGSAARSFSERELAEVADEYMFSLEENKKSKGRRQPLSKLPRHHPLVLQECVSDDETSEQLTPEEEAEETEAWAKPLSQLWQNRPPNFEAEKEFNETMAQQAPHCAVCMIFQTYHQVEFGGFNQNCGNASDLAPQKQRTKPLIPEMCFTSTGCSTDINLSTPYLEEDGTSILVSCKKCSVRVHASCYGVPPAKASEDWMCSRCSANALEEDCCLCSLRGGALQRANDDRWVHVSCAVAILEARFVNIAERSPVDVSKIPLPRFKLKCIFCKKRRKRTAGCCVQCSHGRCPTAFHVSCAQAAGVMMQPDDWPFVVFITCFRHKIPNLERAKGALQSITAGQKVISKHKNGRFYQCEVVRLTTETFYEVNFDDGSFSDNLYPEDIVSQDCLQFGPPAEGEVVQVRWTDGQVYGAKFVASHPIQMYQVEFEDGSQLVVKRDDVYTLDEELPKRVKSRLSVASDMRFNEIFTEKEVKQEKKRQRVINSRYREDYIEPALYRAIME
The depositor's hits bear a star; ? = inconclusive; / = no result shown; [ ] = remark or other dose. Hits are enriched below; roughly 12% of the tested compounds scored in any of these assays. Unless noted, calls come from the whole dose curve; as a rule, active = well fitted curve in the direction sought with a large enough effect; inconclusive = small, poorly fitted or top-dose-only effect, or another doubt; inactive = no such curve, though single readings can be large; an effect the other way counts as inactive or inconclusive.

SMILES	HP1b chromo inh	BAZ2B inh	PI5P4K alpha inh	PLK1 PBD block	G9a inh	JMJD2A Tudor
Cc1ccc(S(=O)(=O)n2c(N)nc3ccccc32)cc1	12%	-27%	6	1%	50µM*	-19%
COCC(C)n1c(C)cc(C(=O)COC(=O)c2c(C)nn(-c3ccccc3)c2C)c1C (centres undefined)	?	?	3	0%	50µM*	?
O=S(=O)(c1ccc(Br)cc1)N1CCCN(Cc2cccc(F)c2)CC1	44%	13%	11	0%	?	11%
CCOC(=O)CN1C(=O)C(O)=C(C(C)=O)C1c1ccc([N+](=O)[O-])cc1 (centres undefined)	38%	?	0	-1%	?	-18%
Cc1ccc(C(=O)c2coc3cc([N+](=O)[O-])c(O)c([N+](=O)[O-])c23)cc1	?	45µM*	-82*	?	8.9µM*	56µM*
CCn1c(C)c(C(C)=O)c(N2CCN(c3ccccc3)CC2)nc1=S	28%	-25%	-11	-13%	-39%[59 µM]	-4%
NC(=O)c1ccc(NC(=O)CSc2nnc(-c3cccnc3)n2Cc2ccco2)cc1	61%	-33%	-6	-14%	?	39%
CCN(C(=O)Cn1c(=O)n(Cc2ccc3c(c2)OCO3)c(=O)c2ccc(C(=O)NC3CCCCC3)cc21)c1cccc(C)c1	41%	/	/	/	-4%[59 µM]	-11%
N=C1/C(=C/c2ccc(-c3cccc(C(=O)O)c3)o2)C(=O)N=C2SC=C(c3ccccc3)N12	?	13µM*	-83*	15µM*	40µM*	22µM*
COc1ccc(N2CCN(C3CCCN(Cc4ccc(F)cc4)C3)CC2)cc1 (centres undefined)	-16%	?	-2	-7%	?	-32%
CCOc1ccc(NC(=O)COC(=O)CCN2C(=O)C3CC=CCC3C2=O)cc1OCC (centres undefined)	-21%	?	-4	7%	4µM*	?
CCCCOP(=O)(OCCCC)C1(NS(=O)(=O)c2ccccc2)C=CC(=O)c2ccccc21 (centres undefined)	?	-7%	2	-14%	1.8µM*	?
COc1ccc(NC(=S)N(CCc2c(C)[nH]c3ccc(C)cc23)Cc2ccco2)cc1	-10%	?	-2	0%	79µM*	?
CN(C)c1ccc(CC(=O)c2nc3ccccc3s2)cc1	?	40µM*	-6	?	?	18µM*
O=[N+]([O-])c1ccccc1CSc1ccccn1	-13%	-2%	1	?	50µM*	-15%
Cc1nn(Cc2ccccc2)c2c1C(c1cccc(Cl)c1)C(C#N)=C(N)O2 (centres undefined)	-21%	?	-2	27µM*	50µM*	?
COc1ccc(OC)c(S(=O)(=O)NCCCn2ccnc2)c1	11%	-17%	3	-17%	27%	-6%
COC(=O)c1ccc(N2CCOCC2)c(F)c1	19%	10%	4	-3%	24%	-4%
COC(CNC(=O)c1ccc2c(c1)nc(C)n2-c1cccc(C)c1)OC	13%	-12%	1	30µM*	9%	?
COc1ccc(-c2ccc(C(C)=O)cc2)cc1C1C2C=CCCC2(C)C(=O)N1Cc1ccccc1 (centres undefined)	-6%	/	/	/	/	?
CSc1nc(=S)c2[nH]c(=S)[nH]c2[nH]1	20µM*	79µM*	-87*	2.7µM*	0.63µM*	25µM*
Oc1ccc(Br)cc1CNc1cccc2cccnc12	19%	?	6	-16%	16%[0.501 µM]	?
O=C(COc1ccc(F)cc1)NCCNC(=O)COc1ccc(F)cc1	44%	/	4	1%	/	-10%
COC(=O)[C@]12CCCCC=C1N(Cc1cccc3ccccc13)C(=O)[C@H](CC(=O)N1CCCCC1)C2	/	/	-4	-1%	/	/
O=c1cc(OCc2ccccc2)cc[nH]1	8.9µM*	2.8µM*	-7	1%	?	11µM*
SMILES	HP1b chromo inh	BAZ2B inh	PI5P4K alpha inh	PLK1 PBD block	G9a inh	JMJD2A Tudor
Cc1cccc2sc(N(CCN(C)C)C(=O)C3CCN(S(=O)(=O)c4cccs4)CC3)nc12	?	50µM*	3	-7%	32µM*	56µM*
CCCCC(=O)NNC(=S)NC(=O)CCC	21%	26%	-10	-8%	10µM*	50µM*
CCc1ccc(NC(=S)Nc2cc(C(=O)O)ccc2N2CC3CC(C2)c2cccc(=O)n2C3)cc1 (centres undefined)	1%	/	-4	-21%	?	-17%
O=C(COc1ccc(Cl)cc1Cl)NCCCn1ccnc1	34%	-30%	2	-9%	-50%[12.7 µM]	-18%
COC(=O)c1cccc(NC(=O)/C(=C\c2ccco2)NC(=O)c2ccco2)c1	/	/	-21	-2%	/	/
COc1ccc(C)cc1-n1nnnc1SCC1CCCO1 (centres undefined)	-5%	-1%	2	24µM*	36%[59 µM]	?
CC(C)(C)C1CCC(=NNC(=O)C(=O)NCc2ccco2)CC1 (centres undefined)	25%	?	5	-13%	20µM*	-15%
Cc1ccnc(NS(=O)(=O)c2ccc(NC(=O)C3COc4ccccc4O3)cc2)n1 (centres undefined)	?	-22%	-29	7.5µM*	2%	18µM*
O=C(NCc1ccccc1)NC1COc2ccccc2C1 (centres undefined)	-27%[57 µM]	12%	/	/	1%[59 µM]	-8%
CCn1c(C)nc2cc(C(=O)NNC(=O)Nc3ccc(Cl)cc3)ccc21	35%	?	1	-3%	?	-13%
COC(=O)[C@]12CCCCC=C1N(Cc1ccc3c(c1)OCO3)C(=O)[C@H](CC(=O)NCC1CCCCC1)C2	/	/	4	1%	/	/
COc1ccc(OC)c(Cc2nnc(CCC(=O)NCc3ccc(C)s3)o2)c1	10%	?	3	0%	25µM*	-9%
COc1ccc(C2CC(=O)c3cc(-c4nc(-c5ccc(C)cc5)cs4)c(=O)[nH]c3C2)cc1 (centres undefined)	44%	?	/	/	1.8µM*	1%
CCc1ccc(-n2c(Cn3nc(C(F)(F)F)cc3C)n[nH]c2=S)cc1	26%	?	/	-9%	?	-14%
COc1ccc(-n2c(-c3cc(-c4ccccc4)sc3N)n[nH]c2=S)cc1	36%	-17%	-20	-1%	1%	-15%
O=C(O)c1ccc2c(c1)C(=O)N([C@H](Cc1c3ccccc3cc3ccccc13)C(=O)O)C2=O	/	-8%	/	/	12%[12.7 µM]	?
O=C(O)c1ccc(NCc2nc3ccccc3n2Cc2ccccc2)cc1	39%	50µM*	1	-3%	1%	-9%
N#C/C(=C\c1ccccc1)C(=O)N1CCC(C(N)=O)CC1	-2%	2%	0	-14%	0%	-18%
Cc1cc(C)c2c(=O)[nH]c(SCC(=O)N(C)C)nc2n1	16%	4%	/	-6%	-4%	-12%
CC(C)CC(=O)Nc1nc2ccc(S(C)(=O)=O)cc2s1	37%	-30%	-27	-28%	50µM*	-7%
COc1cc(-c2nc(N)n[nH]2)cc(OC)c1OC	35%	-2%	/	0%	-38%	-7%
